The results in this text go back to PubChem BioAssay (EPA / NIEHS).

Results filed as inconclusive are left out. Calls of active or inactive are those of the source. How the source made its calls, unless noted: active means hit-call score of the fitted dose curve at least 0.9, where 1 is the maximum; inactive means score below 0.9.

Experiment [1] can be described thus: ATG_TCF_b_cat_CIS: Attagene CIS-FACTORIAL HepG2 Assay for human T-Cell-Factor with beta-catenin (TCF/b-cat) (AID 2282965). The settings on record: HepG2 TCF/beta-catenin cis-reporter transcription, actives raise or lower the signal. In a few lines:
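Endogenous TCF/LEF activity read as reporter transcript level via RT-PCR and capillary electrophoresis fluorescence in transfected HepG2, 24 h exposure; gain or loss of signal fitted against DMSO controls.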

A short description of experiment [2]: ATG_TAL_CIS: Attagene CIS-FACTORIAL HepG2 Assay for human TAL Basal Promoter (AID 2282966).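 Further: background control endpoint measuring basal TAL promoter reporter mRNA not a specific factor.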 Particulars: HepG2 Attagene cis-factorial TAL promoter reporter; actives raise or lower the signal. In a few lines: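 After 24 hours of chemical exposure, transfected HepG2 cells yielded RNA that was converted to 6-FAM-labelled, HpaI-digested reporter fragments for capillary electrophoresis. Values derive from bidirectional fitting against DMSO controls.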

Experiment [3] is described as follows: ATG_TGFb_CIS: Attagene CIS-FACTORIAL HepG2 Assay for human Transforming Growth Factor (TGF) (AID 2282967). Particulars: HepG2 Attagene CIS TGFb reporter, mRNA transcription; actives raise or lower the signal. In outline: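 Transcript-level reporter readout: HepG2 transfectants, 24 h exposure, RNA to cDNA, reporter-specific PCR, fluorescent primer extension, capillary sizing against ROX standards. Gain- or loss-of-signal relative to DMSO.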

Experiment [4] addresses Estrogen receptor (Homo sapiens) (UniProt P03372). Briefly: ATG_ERa_TRANS: Attagene TRANS-FACTORIAL HepG2 Assay for human Estrogen Receptor alpha (ERa) (AID 2282970; active means hit-call score of the fitted dose curve at least 0.9, where 1 is the maximum). The settings on record: HepG2 Attagene TRANS ERa GAL4 reporter, mRNA. In outline: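 Liver-derived HepG2 cells expressing chimeric nuclear receptor-Gal4 proteins from transient transfection were exposed for 24 hours. Gain of reporter mRNA signal versus DMSO, read by capillary electrophoresis of FAM-labelled PCR products, was recorded.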

In experiment [5] the target is X-box-binding protein 1 (Homo sapiens) (UniProt P17861). Briefly: ATG_Xbp1_CIS: Attagene CIS-FACTORIAL HepG2 Assay for human X-box Binding Protein 1 (XBP1) (AID 2282972). Particulars: HepG2 XBP1 cis-element reporter, Attagene multiplex; actives raise or lower the signal. In outline: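 Read-out: fluorescent reporter mRNA fragments resolved by capillary electrophoresis after RT-PCR. Human HepG2 liver cells carried transfected cis-promoter reporter units and were exposed to chemicals for 24 hours. Gain or loss of signal fitted relative to DMSO baseline.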
Sequence of X-box-binding protein 1 (Homo sapiens) (P17861 whole entry, looked up, the tested form may be a part): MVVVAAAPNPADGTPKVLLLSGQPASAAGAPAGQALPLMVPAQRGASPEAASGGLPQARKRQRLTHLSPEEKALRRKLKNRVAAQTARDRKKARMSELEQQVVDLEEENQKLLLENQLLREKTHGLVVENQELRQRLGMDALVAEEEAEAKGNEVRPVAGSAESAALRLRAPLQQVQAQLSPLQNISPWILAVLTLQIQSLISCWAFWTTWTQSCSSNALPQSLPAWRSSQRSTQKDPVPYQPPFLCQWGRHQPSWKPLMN

Experiment [6] is described as follows: ATG_M_19_TRANS: Attagene TRANS-FACTORIAL HepG2 Assay for M19 Transcription Factor (Internal Marker) (AID 2282974; active means hit-call score of the fitted dose curve at least 0.9, where 1 is the maximum). Particulars: HepG2 Attagene TRANS-FACTORIAL M19 internal marker reporter. In a few lines: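 HepG2 cells transiently transfected with multiple GAL4-UAS reporter transcription units were exposed to chemicals for 24 h. Reporter mRNA was read by RT-PCR, 6-FAM primer extension, HpaI digestion and capillary electrophoresis; gain of signal fitted relative to DMSO.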

Experiment [7] can be described thus: ATG_GAL4_TRANS: Attagene TRANS-FACTORIAL HepG2 Assay for GAL4 (Internal Marker) (AID 2282976; active means hit-call score of the fitted dose curve at least 0.9, where 1 is the maximum). Particulars: HepG2 Attagene TRANS GAL4 internal marker reporter. In outline:
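First, HepG2 cells were transfected with reporter units under GAL4-UAS control. Next, they were treated with chemical for 24 h. Finally, RNA was reverse-transcribed, PCR-amplified, FAM-labelled and resolved by capillary electrophoresis, with induction scored against DMSO.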

Experiment [8] addresses Steroid hormone receptor ERR1 (Homo sapiens) (UniProt P11474). Briefly: ATG_ERRa_TRANS: Attagene TRANS-FACTORIAL HepG2 Assay for human Estrogen-Related Receptor alpha (ERRa) (AID 2282971; active means hit-call score of the fitted dose curve at least 0.9, where 1 is the maximum). The settings on record: HepG2 Attagene TRANS reporter, ERRa transactivation. In a few lines: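 Reporter transcript induction was quantified by RT-PCR and capillary electrophoresis of FAM-labelled, HpaI-cut products after 24 h treatment of HepG2 cells carrying transiently transfected GAL4-UAS reporter units and an exogenous ERRa-Gal4 fusion; activity scored as increase over DMSO.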

Sequence of Estrogen receptor (Homo sapiens) (P03372 whole entry, looked up, the tested form may be a part): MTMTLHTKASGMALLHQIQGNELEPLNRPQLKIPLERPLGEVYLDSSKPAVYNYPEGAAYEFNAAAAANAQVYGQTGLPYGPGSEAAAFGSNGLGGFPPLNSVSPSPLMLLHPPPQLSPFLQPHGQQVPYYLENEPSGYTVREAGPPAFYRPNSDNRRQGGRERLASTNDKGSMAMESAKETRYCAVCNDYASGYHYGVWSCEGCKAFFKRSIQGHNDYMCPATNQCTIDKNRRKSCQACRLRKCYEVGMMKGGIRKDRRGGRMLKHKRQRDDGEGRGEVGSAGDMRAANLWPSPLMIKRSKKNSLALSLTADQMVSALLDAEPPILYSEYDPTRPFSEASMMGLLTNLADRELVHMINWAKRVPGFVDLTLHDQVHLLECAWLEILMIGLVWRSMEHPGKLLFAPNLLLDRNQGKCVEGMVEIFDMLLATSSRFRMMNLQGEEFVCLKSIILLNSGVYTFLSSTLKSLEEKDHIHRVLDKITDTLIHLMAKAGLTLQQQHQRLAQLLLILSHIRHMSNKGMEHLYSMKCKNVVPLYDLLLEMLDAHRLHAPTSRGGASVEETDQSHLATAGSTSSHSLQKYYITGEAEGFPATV
Sequence of Steroid hormone receptor ERR1 (Homo sapiens) (P11474 whole entry, looked up, the tested form may be a part): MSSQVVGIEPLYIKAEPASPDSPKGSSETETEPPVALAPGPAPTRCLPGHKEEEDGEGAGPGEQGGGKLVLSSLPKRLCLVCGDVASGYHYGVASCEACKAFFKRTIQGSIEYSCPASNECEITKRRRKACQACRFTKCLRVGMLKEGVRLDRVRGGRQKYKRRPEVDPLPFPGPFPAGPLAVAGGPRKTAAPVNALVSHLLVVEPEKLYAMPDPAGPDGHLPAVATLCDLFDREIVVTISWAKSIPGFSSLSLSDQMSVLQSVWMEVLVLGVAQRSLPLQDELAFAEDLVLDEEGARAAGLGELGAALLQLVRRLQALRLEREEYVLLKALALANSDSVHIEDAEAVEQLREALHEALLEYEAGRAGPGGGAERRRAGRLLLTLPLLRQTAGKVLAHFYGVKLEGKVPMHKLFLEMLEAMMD

In the case of `Cc1ccc2c(c1)CCCN2`, the compound was classed as inactive in experiment [1], in experiment [2], in experiment [3], in experiment [4] and in experiment [5].

On to `O=C(Oc1ccccc1)c1ccccc1C(=O)Oc1ccccc1`, for which the AC50 (as a rule, the concentration at which the activity in the assay is half-maximal) in experiment [1] is 51.4 µM (active). In addition, the call in experiment [2], in experiment [3], in experiment [4], in experiment [5] and in experiment [6] was inactive.

On to `COc1ccc(C(=O)c2ccccc2)c(O)c1`, for which the outcome in experiment [1], in experiment [2], in experiment [5], in experiment [6] and in experiment [7] was inactive. The AC50 is 156 µM (active) in experiment [3] and 6.43 µM (active) in experiment [4].

`CC(C)CO`: the outcome in experiment [1], in experiment [2], in experiment [4], in experiment [5] and in experiment [7] was inactive. Besides, in experiment [3], the AC50 was 0.224 µM (active).

With `CC(c1cc(C(C)(C)C)cc(C(C)(C)C)c1O)c1cc(C(C)(C)C)cc(C(C)(C)C)c1O`, the compound was called inactive in experiment [1], in experiment [2], in experiment [3] and in experiment [5].

Regarding `O=C1c2ccccc2C(=O)c2cc(S(=O)(=O)O)ccc21`, the compound was classed as inactive in experiment [1], in experiment [2], in experiment [3] and in experiment [6].

`C=C(C)[C@@H]1CC=C(C)CC1`: the compound was called inactive in experiment [1], in experiment [2], in experiment [3], in experiment [5] and in experiment [6].

For `O=C1CCCN1C1CCCCC1`, the outcome in experiment [1], in experiment [2], in experiment [3], in experiment [4], in experiment [5] and in experiment [6] was inactive.

For `CCN1CN(CC)CN(CC)C1`, in experiment [1], the AC50 is 132 µM (active). Also, the compound was classed as inactive in experiment [2], in experiment [3], in experiment [4] and in experiment [6].

As for `O=C1CCCCC1C1CCCCC1` (stereo not given), the compound was called inactive in experiment [1], in experiment [2], in experiment [3], in experiment [4], in experiment [5] and in experiment [6]. In experiment [7], the call was inactive.

Turning to `N=C1C=CC(=C(c2ccc(N)cc2)c2ccc(N)cc2)C=C1`, the results for the AC50 in experiment [1] and in experiment [5] were 26.5 µM (active) and 25.3 µM (active), respectively. For the same compound, the result in experiment [2], in experiment [3], in experiment [4], in experiment [6] and in experiment [7] was inactive.

As to `C=C1C[C@H]2[C@@H]3C=C(C)C4=CC(=O)CC[C@]4(C)[C@H]3CC[C@]2(C)[C@@]1(OC(C)=O)C(C)=O`, the AC50 in experiment [1] was 18.9 µM (active); in experiment [2], 52.8 µM (active); in experiment [5], 88 µM (active). The compound was called inactive in experiment [3] and in experiment [6].

With `CC(=O)OC1CCCCC1`, the result in experiment [1], in experiment [2], in experiment [3], in experiment [8], in experiment [5] and in experiment [7] was inactive.

Regarding `COC(=O)c1ccccc1C`, the compound was classed as inactive in experiment [1], in experiment [2], in experiment [3] and in experiment [6].

As to `CCOC(=O)c1ccccc1C`, the compound was called inactive in experiment [1], in experiment [2], in experiment [3] and in experiment [5].

On to `CC1(C)CCC[C@]2(C)[C@H]3CC(=O)O[C@]3(C)CC[C@@H]12`, for which the outcome in experiment [1], in experiment [2], in experiment [3], in experiment [5] and in experiment [6] was inactive. Also, the concentration at half-maximal activity (AC50) in experiment [4] was 2.7 µM (active).

Regarding `Cc1ccccc1CCO`, the outcome in experiment [1], in experiment [2], in experiment [3], in experiment [5] and in experiment [6] was inactive.

Regarding `CCCCNS(=O)(=O)c1ccc(C)cc1`, the call in experiment [1], in experiment [2], in experiment [3], in experiment [4], in experiment [5] and in experiment [6] was inactive.

On to `CCCCC/C=C\C/C=C\CCCCCCCC(=O)O`, for which the outcome in experiment [1], in experiment [3], in experiment [4] and in experiment [6] was inactive. Moreover, the AC50 is 100 µM (active) in experiment [2] and 147 µM (active) in experiment [5].

As to `CC(=O)c1ccccc1O`, the compound was called inactive in experiment [1], in experiment [2], in experiment [3], in experiment [4], in experiment [5] and in experiment [6].

In the case of `CCc1cccc(C)c1N(C(=O)CS(=O)(=O)O)C(C)COC` (stereo not given), the compound was called inactive in experiment [1], in experiment [2], in experiment [3], in experiment [5] and in experiment [7]. For the same compound, in experiment [4], the AC50 was 56.2 µM (active).

On to `CO[Si](CCCS)(OC)OC`, for which the call in experiment [1], in experiment [2], in experiment [3], in experiment [4], in experiment [5] and in experiment [6] was inactive.

As for `CC(C)CCCCCOC(=O)CS`, the outcome in experiment [1], in experiment [2], in experiment [3], in experiment [5] and in experiment [7] was inactive.

Consider `CC1=C(O)C(=O)C(C)O1` (stereo not given), for which the result in experiment [1], in experiment [2], in experiment [3], in experiment [4], in experiment [5] and in experiment [7] was inactive.

Turning to `CCCCCCCCCCCCC`, the result in experiment [1], in experiment [2], in experiment [3], in experiment [4], in experiment [5] and in experiment [7] was inactive.

Regarding `CC1(C)C(=O)N(CO)C(=O)N1CO`, the compound was called inactive in experiment [1], in experiment [2], in experiment [3] and in experiment [5].

Take `CCC(C)(O)CCCC(C)C` (stereo not given): the call in experiment [1], in experiment [2], in experiment [3], in experiment [4], in experiment [5] and in experiment [6] was inactive. In experiment [7], the call was inactive.

With `Nc1ccc(C(=O)O)cc1`, the compound was called inactive in experiment [1], in experiment [2], in experiment [3], in experiment [4], in experiment [5] and in experiment [6]. The call in experiment [7] was inactive.

Turning to `CC(=O)OC/C=C(/C)CCC=C(C)C`, the compound was called inactive in experiment [1], in experiment [2], in experiment [3], in experiment [4], in experiment [5] and in experiment [6].

With `O=C(Oc1ccccc1)c1ccccc1O`, the compound was classed as inactive in experiment [1], in experiment [2], in experiment [3], in experiment [4], in experiment [5] and in experiment [7].

For the compound `CCCCc1ccc(Cl)cc1`, the result in experiment [1], in experiment [2], in experiment [3], in experiment [4], in experiment [5] and in experiment [7] was inactive.

Turning to `O=C(OCc1ccccc1)c1ccc(O)cc1`, the AC50 in experiment [1] was 124 µM (active); in experiment [4], 26.7 µM (active); in experiment [5] it was 147 µM (active). Moreover, the outcome in experiment [2], in experiment [3] and in experiment [6] was inactive.

As to `CC1CCC(=O)C1=O` (stereo not given), the compound was classed as inactive in experiment [1], in experiment [2], in experiment [3], in experiment [4], in experiment [5] and in experiment [6]. In experiment [7], the compound was called inactive.

Turning to `O=C(Cl)c1ccc(C(=O)Cl)cc1`, the outcome in experiment [1], in experiment [2], in experiment [3], in experiment [4], in experiment [5] and in experiment [6] was inactive. In experiment [7], the result was inactive.
